Measurements taken from PubChem BioAssay (NCI).
Compounds without any hit were thinned out: in the full panel of roughly 79,000, 15% have a hit. Unmarked numbers belong to inactive results. Active and inactive are the calls of the source. Cut-off read from the data, not from the text of the source: active = growth inhibition above about 70%; inactive = the rest.

Assay: NCI Yeast Anticancer Drug Screen. Data for the sgs1 mgt1 strain (AID 161);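 note: 0% = growth of cultures given vehicle only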
Settings: S. cerevisiae sgs1 mgt1 strain, at 50.0 µM, hits give high values
Experimental: Growth inhibition of yeast strains with defined genetic alterations is measured as a screen for potential anti-cancer activity. Selected strains with alterations in DNA damage repair or cell cycle control were exposed to compounds and growth inhibition was measured relative to vehicle treated controls. The strain used in this assay is sgs1 mgt1

| SMILES | growth inhibition |
| --- | --- |
| CCOC(=O)CC(=O)c1sc(SC)c(C#N)c1N | -10.2% |
| CCN(CC)CCOB(c1cccc2ccccc12)c1cccc2ccccc12 | 17.1% |
| O=C(CCC(O)c1ccccc1)c1ccccc1 (stereo not given) | -9.3% |
| O=[N+]([O-])c1ccc(CCn2cnc3c(N(CCO)CCO)ncnc32)cc1 | 3.6% |
| Cc1ccc(N=CN(C)C)c(Cl)c1 | 4.6% |
| CC(=O)OC1CCC2(C)C(CCC3C2CCC2(C)C(c4cccc(=O)o4)CCC32)C1 (stereo not given) | 11.4% |
| CCCCCCCCCCCCCCCCC/C(CC)=N/Nc1ccc([N+](=O)[O-])cc1[N+](=O)[O-] | -24.6% |
| CCOc1ccc2nc(N=NC(C(C)=O)C(C)=O)sc2c1 | 1.3% |
| NC(=O)C1CC2CC(Cl)C1C2 (stereo not given) | -18.1% |
| Cc1cnc2c(C)ccc([N+](=O)[O-])c2c1NCCCN(C)C | 12.7% |
| COc1ccc(NC(=O)Nc2cc(C(F)(F)F)ccc2Cl)cc1 | 5.9% |
| CCOC(=O)C(C#N)(CCC#N)CCC#N | 9.05% |
| Nc1c(OS(=O)(=O)c2ccccc2)cccc1OS(=O)(=O)c1ccccc1 | 18.8% |
| N#CCC(=O)N/N=C(\C(=O)Nc1ccc(Cl)c(Cl)c1)C1CN(c2ccccc2)N=C1N (stereo not given) | -11.8% |
| O=C(O)c1c(Br)c(Br)c(Br)c(Br)c1C(=O)Nc1ccc(Cl)cc1C(F)(F)F | 11.1% |
| OCC(O)c1ccccn1 (stereo not given) | 6.65% |
| Cc1ccc(NC(=O)CCC(=O)C2CC(=O)CCC2=O)cc1C (stereo not given) | -0.7% |
| O/C=C(\Cl)CCl | 12.4% |
| Cc1ccc(CCCC(=O)O)c2ccc3ccccc3c12 | 8.6% |
| c1cc(OCCOc2cccc3ocnc23)c2ncoc2c1 | -5.85% |

| SMILES | growth inhibition |
| --- | --- |
| CN(c1cn(C2CC[C@@H](CO)O2)c(=O)[nH]c1=O)C1CCCCC1 (stereo not given in full) | -58.4% |
| O=S(=O)(c1ccccc1)c1cccc2c1NCCC2 | 34.4% |
| CC1(C)C=C(O)C=C(O)C1 | 17.4% |
| O=S(=O)(O)CC(NCc1ccccc1)c1ccccc1 (stereo not given) | -19.6% |
| O=C(Oc1c(Cl)cc([N+](=O)[O-])cc1[N+](=O)[O-])Sc1ccccc1 | 99.5% (active) |
| O=c1[nH]c(C(F)(F)F)c(CCc2ccccc2)c(=O)[nH]1 | 36.9% |
| Cc1ccc(N2[C@H]3CCCN3c3ccc(C)cc3[C@@H]2C(F)(F)F)cc1 | 29.5% |
| CC1(C)S[C@H](c2ccccc2C(=O)O)N[C@@H]1CC(=O)O | -49.5% |
| C=CC1(C)C(C)=C(C)C(C)=C1C | -13.7% |
| NS(=O)(=O)c1cccc(C(F)(F)F)c1 | -13.6% |
| Cc1cc2[nH]c3c(C#N)c4c(c(=O)n3c2cc1C)CCCC4 | -7% |
| CN(C)c1ccc(/C=C/c2nc3ccc(Cl)cc3[nH]2)cc1 | -1.9% |
| NCCN=C(N)C(N)=NCCN | -2.35% |
| Cc1cc(C)nc(N)n1 | -1.85% |
| OC(C(=S)N1CCCC1)(c1ccccc1)c1ccccc1 | 24.2% |
| O=[N+]([O-])c1ccc(OC2CC3C4C=CC3C2C4)c([N+](=O)[O-])c1 (stereo not given) | -5.45% |
| CC(C)(C)c1ccc(OC(=S)Nc2ccccc2)cc1 | -17.4% |
| CCOC(=O)N1CCN(Cc2cc(=O)n3ccc(C)cc3n2)CC1 | 3.7% |
| COC1(C)C=NCC(C)(C)NC(=O)C(C)(OC)C=NCC(C)(C)NC1=O (stereo not given) | -29.4% |
| Cc1cc(C)cc(N)c1 | -5.1% |
